# PubChem BioAssay (Tox21)
# Where “and” joins values, the source holds several entries; their conditions need not be identical. Equal entries are not always repeated. Inconclusive results are not listed. Calls of active or inactive are those of the source. The call rests on the fitted dose curve; in most records, active means well fitted cell-killing curve with a large enough effect in the repeat runs; inconclusive means weak or mixed curves, or effect the other way; inactive means flat fitted curve, though single readings scatter.
# Assay: qHTS RealTime-Glo MT Cell Viability Assay in HEK293 cells - 40 hour (AID 1224874); further: nearly all actives have a fitted effect of over 50% in size
# Conditions: RealTime-Glo luminescence; max response: active compounds read low
# From the text: U.S. Tox21 Program National Center for Advancing Translational Sciences [NCATS] NIH Chemical Genomics Center [NCGC] U.S. Environmental Protection Agency [EPA] National Institutes of Environmental Health Sciences [NIEHS] National Toxicology Program [NTP] U.S. Food and Drug Administration [FDA] Tox21 Assay Overview: Measure of cell viability is critical in the cell-base assay. Analysis of cell viability is necessary for the characterization of cell responses to cytotoxic drugs and environmental stress. A RealTime-Glo MT Cell Viability Assay to monitor cell viability in real time of continues cell culture during 40 hours of compound treatment was used to screen Tox21 10K library compounds in Hek293 cells. The RealTime-Glo MT Cell Viability Assay is a nonlytic, homogeneous, bioluminescent method to measure cell viability in real time using a simple, plate-based method. The assay involves adding NanoLuc luciferase and a cell-permeant prosubstrate to cells in culture. Viable cells reduce the proprietary prosubstrate to generate a substrate for NanoLuc luciferase. This substrate diffuses from cells into the surrounding culture medium, where it is rapidly used by the NanoLuc Enzyme to produce a luminescent signal. The signal correlates with the number of viable cells, making the assay well suited for cytotoxicity studies.
# Tox21 Assay Protocol Summary: The mixture of Hek293 cell suspension and reagents were dispensed at 600cells/6 ul/well in 1536-well tissue culture treated black solid bottom plates using a Multidrop dispenser. After the assay plates were incubated at a 37 C/5% CO2 incubator for 5 hours, 23 nL of compounds dissolved in DMSO, positive and negative controls was transferred to the assay plate by a pintool work station. The plates were incubated at 37 C for 40 hours. The luminescence intensity were measured at 0h, 8h, 16h, 24h, 32h and 40h time points using ViewLux plate reader during compound treatment.
# On the % scale 0 is the no-effect control and ±100 the full control effect; potency means the concentration at half of the fitted maximal effect.
SMILES,max response,Potency
BrCCc1ccccc1,-1.95% (inactive),
COc1cc(CCN)cc(OC)c1OC,-4.29% (inactive),
CC(C)[N+](C)(CCC(C(N)=O)(c1ccccc1)c1ccccc1)C(C)C,-2.84% (inactive),
CCOC(=O)C(Cl)Cc1cc(-n2nc(C)n(C(F)F)c2=O)c(F)cc1Cl (stereo not given),2.36% (inactive),
CC1=C2[C@H]3OC(=O)[C@@H](C)[C@@H]3CC[C@@]2(C)C=CC1=O,10.1% (inactive),
Cc1ccc(S(=O)(=O)N[C@@H](CCCCN)C(=O)CCl)cc1,2.57% (inactive),
NNC(N)=O,0.384% (inactive),
CC(O)CCl (stereo not given),1.35% (inactive),
O=C(Cl)CCl,0.179% (inactive),
C=CC1(C)OC(=O)N(c2cc(Cl)cc(Cl)c2)C1=O (stereo not given),-8.21% (inactive) and -20% (inactive),
CCCCS(=O)(=O)Cl,6.29% (inactive),
CCN(CC)CCOC(=O)C(O)(c1ccccc1)c1ccccc1,-0.657% (inactive),
C=C(C)[C@H]1CN[C@H](C(=O)O)[C@H]1CC(=O)O,0.763% (inactive),
COc1ccccc1OC,0.0799% (inactive),
N=C(N)[Se],-7.73% (inactive),
C=C(Cl)CSC(=S)N(CC)CC,-15% (inactive),
COc1ccc(C=O)cc1O,0.952% (inactive),
CS(=O)(=O)c1ccc(C(=O)C2C(=O)CCCC2=O)c(Cl)c1COCC(F)(F)F,2.82% (inactive),
CCC(C)(C#N)N=NC(C)(C#N)CC (stereo not given),2.46% (inactive),
CN(C)C(=O)Oc1cc(OC(=O)N(C)C)cc(C(O)CNC(C)(C)C)c1 (stereo not given),-1.56% (inactive),

SMILES,max response,Potency
OP(O)c1ccccc1,9.39% (inactive),
ClCCN1CCCC1,8.04% (inactive),
CC(C)N(Cc1ccccc1)C(=O)C(C)(C)C,-9.28% (inactive),
CCC1(c2cccc(O)c2)CCCCN(C)C1 (stereo not given),3.71% (inactive),
C=C1CC[C@@]2(O)[C@H]3Cc4ccc(O)c5c4[C@@]2(CCN3CC2CC2)[C@H]1O5,9.06% (inactive),
[P]#[In],0.3% (inactive),
Cn1c(N)nc2c3cccnc3ccc21,-11% (inactive),
O=[N+]([O-])CCO,3.11% (inactive),
CN1COCN(Cc2cnc(Cl)s2)/C1=N\[N+](=O)[O-],7.06% (inactive),
N#CN=C1SCCN1Cc1ccc(Cl)nc1,-3.59% (inactive),
O=C(O)C(F)(F)C(F)(F)C(F)(F)C(F)(F)C(F)(F)C(F)(F)F,-16.5% (inactive),
ClCCCCl,9.81% (inactive),
C[C@H]1CCCC(=O)CCC/C=C/c2cc(O)cc(O)c2C(=O)O1,,21.1 µM (active)
CCNP(=S)(OC)O/C(C)=C/C(=O)OC(C)C (stereo not given),-13.5% (inactive),
CCCC[N+](=O)[O-],1.79% (inactive),
O=c1[nH]oc2c1CCNC2,5.54% (inactive),
COC(=O)[C@@H](N)CCCN/C(N)=N/[N+](=O)[O-],6.22% (inactive),
CCC(=O)OC1(c2ccccc2)CCN(C)CC1,-7.76% (inactive),
Clc1nc(Cl)nc(Nc2ccccc2Cl)n1,11.5% (inactive),
[O-][Br+2]([O-])O,3% (inactive),
